# Assay results: PubChem BioAssay AID1259343 (VanderVen Lab, College of Veterinary Medicine, Cornell …, 2017)
# The campaign covered roughly 6,200 compounds. About 2,900 (47%) were called active. Cut-off read from the data, not from the text of the source: active = inhibition above about 50%; inactive = the rest. So high a share suggests a set chosen from earlier hits. This is one part of the list.
# Experiment: Mycobacterium tuberculosis growth inhibition, primary screen (AID 1259343)
# Details: inhibition: at 10 µM, stronger effect = higher value; outcome: 10 uM
row,SMILES,inhibition
1,CCOc1ccccc1OCCOc1ccccc1F,88.9% (active)
2,CC(C)(C)C(=O)Nc1nc(-c2cccc(Br)c2)cs1,57.1% (active)
3,Cc1cccn2c(=O)c(C=NCCO)c(NCc3ccco3)nc12,45.5% (inactive)
4,O=c1c(Cl)c(Nc2ccc3c(c2)CCC3)cnn1-c1ccccc1,21.7% (inactive)
5,CCC(=O)c1ccc(O)c(CC=C(C)C)c1,20.6% (inactive)
6,COc1cc(C(=O)NC2CCOc3ccccc32)cc2c1OCCO2 (stereo not given),41.9% (inactive)
7,O=C(Cc1cc(-c2ccc(F)cc2F)on1)NCCCc1ccccc1,54% (active)
8,CCC(=O)N(c1nnc(SCC(=O)c2cc(C)n(-c3cc(C)on3)c2C)s1)C1CC1,72.7% (active)
9,Cc1cc(=O)[nH]c(NN=Cc2c3ccccc3cc3ccccc23)n1,49.1% (inactive)
10,C/C(=C\c1cc(Cl)ccc1O)CN1CCN(c2ncc(F)cn2)CC1,37.7% (inactive)
11,Cc1csc(C(C)NCc2ccc(OCC(C)C)cc2)n1 (stereo not given),51.6% (active)
12,CC(C)Oc1ccc(NC(=O)Cc2cccs2)cc1Cl,38% (inactive)
13,O=[N+]([O-])c1ccc(Cl)c(S(=O)(=O)Oc2cccc3ccccc23)c1,20.7% (inactive)
14,NC(Cc1ccc(C(F)(F)F)cc1)c1csc(Nc2cc(Oc3ccccc3)ncn2)n1 (stereo not given),59.6% (active)
15,O=c1c(Cl)cc(C(F)(F)F)cn1Cc1coc(-c2cccs2)n1,25.7% (inactive)
16,Cc1c[nH]c(=O)n1-c1ccc(C(=O)N2CCCC2c2ccccc2)cc1 (stereo not given),-8.28% (inactive)
17,O=C1N=C2OC=C(C(=O)Nc3ccc(-n4cccc4)cc3)N2CCN1,89.4% (active)
18,CCCCCCCCCCCCC[N+](C)(C)Cc1ccccc1,70.2% (active)
19,Cc1ccc(-n2cc(CNCCc3ncc(C)[nH]3)c(-c3ccc(F)cc3)n2)cc1,93% (active)
20,Nc1c([N+](=O)[O-])ccc2c1=[N+]([O-])C1(CCCCC1)[N+]=2[O-],101% (active)
21,CCC(=O)c1cccc(-c2ccc(NC(C)=O)cc2)c1,78.7% (active)
22,CCOc1ccc(-c2ccc(=O)n(Cc3cc(C)ccc3C)n2)cc1,-12.8% (inactive)
23,CCCCOc1ccc(C(=O)Nc2cc(C)nn2-c2nc(C)cc(=O)[nH]2)cc1,101% (active)
24,CCOC(=O)CCc1c(C)c2ccc(OCc3ccc(C(=O)OC)cc3)c(C)c2oc1=O,36.8% (inactive)
25,COc1ccc(C(NC(=O)c2ccc(C)s2)C2CC2)cc1 (stereo not given),83.9% (active)

row,SMILES,inhibition
1,CN(C)c1ccc(C=NNc2ccc(F)cc2F)cc1,14.3% (inactive)
2,O=S(=O)(Nc1cc(F)ccc1F)c1ccc(Cl)cc1F,64.4% (active)
3,CC(C)(C)c1ccc(S(=O)(=O)/C=C/C#N)cc1,102% (active)
4,CCc1ccc(C(=O)NCc2ccc(C#N)cc2)o1,12.2% (inactive)
5,CCCc1ccc(C(O)c2ncc(-c3ccccc3F)[nH]2)cc1 (stereo not given),21.1% (inactive)
6,c1ccc(-n2nnnc2SCCNc2nc3ccccc3[nH]2)cc1,42.9% (inactive)
7,O=C(Nc1cc(F)c(N2CCCC2)c(F)c1)C1CC1c1cccnc1 (stereo not given),32.7% (inactive)
8,O=C1C(=Cc2cc(Br)cs2)COc2ccccc21,63.5% (active)
9,Cc1nnc(NCCC23CC4CC(CC(C4)C2)C3)c(C#N)c1C,50.3% (active)
10,O=C(Nc1nnc(-c2ccc3c(c2)OCCO3)o1)c1cccc2ccccc12,98.7% (active)
11,CCOC(=O)N1CCN(C(=O)CCc2ccc(-c3ccc(OC)cc3)n2-c2ccc(SC)cc2)CC1,13.6% (inactive)
12,FC(F)Oc1ccc(NC(=S)Nc2ccc3cn[nH]c3c2)cc1,-5.27% (inactive)
13,COc1cccc(C2=NN(C(C)=O)C(C(=O)N(CC(C)C)CC(C)C)O2)c1 (stereo not given),-4.2% (inactive)
14,COc1ccc(CN(C(=O)Nc2cccc(Cl)c2)C2CC2)cc1,-5.25% (inactive)
15,CN(N=Cc1ccc([N+](=O)[O-])o1)c1ccccc1,-45.3% (inactive)
16,FC(F)(F)c1ccc(Nc2cnn(Cc3ccccc3)c2)nc1,58.1% (active)
17,CCc1ncc(CN2CCCC(C(=O)Nc3cccc(-c4ccc(F)cc4)c3)C2)cn1 (stereo not given),77% (active)
18,COc1coc(CN2CCCC(CCc3ccccc3C)C2)cc1=O (stereo not given),33.7% (inactive)
19,c1ccc2c(c1)CCN(c1ncnc3c1oc1ccccc13)C2,19.2% (inactive)
20,COc1cccc(OC)c1OCCOc1ccc(Br)cc1Cl,82% (active)
21,CCCC1CCCN(C(=O)c2cc3ccccc3cc2O)CC1 (stereo not given),23.5% (inactive)
22,CC(C)CCn1c(SCC(=O)NC(C)(C)C)nc2cc(Cl)ccc2c1=O,88.4% (active)
23,Cc1ccc(C(C)NC(=O)Nc2ccc(C#N)c(Cl)c2)o1 (stereo not given),89.3% (active)
24,C(=Cc1ccccc1)C=NNc1ncnc2ccccc12,99.2% (active)
25,Cc1cccc(Nc2cc(N3CCN(CCCOc4ccccc4)CC3)ncn2)c1,50.3% (active)

row,SMILES,inhibition
1,CCC1CCCCN1C(=O)c1ccc(-c2cccc(Cl)c2)s1 (stereo not given),81.8% (active)
2,Cc1cc(NC(=O)Cc2cc(-c3cc4ccccc4o3)on2)no1,-32.2% (inactive)
3,CCOC(=O)C1CCCN(c2oc(-c3ccc(Cl)cc3)nc2C#N)C1 (stereo not given),12.5% (inactive)
4,CC1CCN(S(=O)(=O)NC(C)c2ccc(F)cc2)CC1 (stereo not given),17.4% (inactive)
5,CCCc1cc(=O)[nH]c(-n2nc(C)cc2NC(=O)c2ccc3ccccc3c2)n1,102% (active)
6,CC(C)N(CC(=O)N(CCc1c[nH]c2ccccc12)Cc1ccc(C(C)(C)C)cc1)CC(O)COCc1ccco1 (stereo not given),53.8% (active)
7,c1nc(NC2CCCCCC2)c2c3c(sc2n1)CCCC3,94.5% (active)
8,Cc1ccc(NS(=O)(=O)c2cc(Cl)cc(Cl)c2)cc1,88.4% (active)
9,Cc1cccc(C2(O)CCN(C(=O)CCc3ccccc3)CC2)c1C,75.2% (active)
10,Fc1ccc(Oc2cc(N3CCc4ccccc4C3)ncn2)cc1F,34.6% (inactive)
11,Cc1ccc(Oc2ccc3ncccc3c2N)c(Br)c1,14.7% (inactive)
12,CS(=O)c1nncn1CC#Cc1ccc(C(F)(F)F)cc1 (stereo not given),37% (inactive)
13,CCSc1nnc(-c2ccc(Cl)cc2Cl)o1,100% (active)
14,CN=c1scc(-c2ccco2)n1N=Cc1sccc1C,42.1% (inactive)
15,COC(=O)C(C)Sc1ncnc2c1nnn2-c1ccc(OC)cc1 (stereo not given),72.2% (active)
16,CC(=O)c1cc(CN2CCC(C(=O)Nc3ccc(Oc4ccccc4)nc3)CC2)cs1,63.2% (active)
17,O=C(CC1CCS(=O)(=O)C1)Nc1ccc(F)c(-n2cccc2)c1 (stereo not given),58.4% (active)
18,O=c1oc2ccc(O)cc2s1,83.8% (active)
19,CCCCCCC1C(C#N)=C(N)SC(N)=C1C#N,24.4% (inactive)
20,CN(C)C(=O)CSc1nnc(-c2ccc(Cl)cc2)n1C,0.36% (inactive)
21,Oc1ccc(NC(=S)Nc2ccc(OC(F)F)cc2)cc1,94.3% (active)
22,C=CCSc1nc(N)c(C#N)c(CC)c1C#N,58.6% (active)
23,Cc1cc(=O)[nH]c(-n2nc(C)cc2NC(=O)C(C)Oc2ccccc2)n1 (stereo not given),99.8% (active)
24,CC1CN(C(=O)Nc2ccccc2C(F)(F)F)c2cccnc2N1 (stereo not given),24.7% (inactive)
25,CCCCCOc1ncnc2c1sc1nc3c(cc12)COC(C)(C)C3,51% (active)

row,SMILES,inhibition
1,CCOc1ccc2cc(C(=O)C(C#N)C(=O)c3ccsc3)[nH]c2c1 (stereo not given),12.1% (inactive)
2,CCc1c(C)nc(-n2nc(C)cc2NC(=O)c2ccc(C)c(C)c2)[nH]c1=O,42.5% (inactive)
3,O=C(Nc1ccc(Cl)nc1)N1CCC(COCc2ccccc2)C1 (stereo not given),95% (active)
4,O=C(Cc1cc(-c2ccc(F)cc2F)on1)NCCC1=CCCCC1,85.6% (active)
5,Cc1cccc(-c2nc3c(NCc4cccc(N(C)C)c4)nccc3[nH]2)c1,76.8% (active)
6,Oc1c(I)cc2oc3c(c2c1C=NCc1ccncc1)CCCC3,8.12% (inactive)
7,CCc1ccc(N2C(=O)/C(=C/c3cc(C)n(-c4ccc(C(=O)O)cc4)c3C)C(=O)NC2=S)cc1,34.2% (inactive)
8,O=C1c2ccccc2C(=O)N1CC1CC2C=CC1C2 (stereo not given),38.1% (inactive)
9,CN(Cc1ccc2nonc2c1)c1nccc(CCC(F)(F)F)n1,31.6% (inactive)
10,O=c1oc2c(c(O)c1-c1ccccc1)-c1ccccc1CC2,81% (active)
11,COC(=O)c1cc(C=O)c2ccc3ccccc3n12,27.1% (inactive)
12,FC(F)Oc1ccc(N=C2SCC3CCCCN23)cc1 (stereo not given),82.4% (active)
13,CSc1ncc(CNCCc2cccc(Cl)c2)c(N2CCCC(C)C2)n1 (stereo not given),18% (inactive)
14,CCc1ccc(-c2noc(CSc3nnc(-c4ccc5c(c4)OCO5)o3)n2)cc1,-23.7% (inactive)
15,CCc1nnc(NC(=O)c2ccc(O)c(Cl)c2)s1,81.3% (active)
16,Cc1nn(CO)c(C)c1Sc1ccc(Br)cc1,36.4% (inactive)
17,O=C(NCCc1ccc(Cl)s1)Nc1ccccn1,35.1% (inactive)
18,CC(C)=CCCC(C)(O)c1cc(C(N)=O)no1 (stereo not given),32.2% (inactive)
19,CCOc1ccc(OCCOc2ccccc2[N+](=O)[O-])cc1,97.3% (active)
20,CC(C)NC(=O)CCC1CCCCC1,103% (active)
21,N#Cc1c(C(F)(F)F)cc(=O)n2c1[nH]c1ccccc12,101% (active)
22,O=S(=O)(Nc1ccc2c(c1)CCC2)c1ccc(Br)cc1,32.5% (inactive)
23,CCOc1cc2c(cc1CNc1ccc(C#N)cn1)OC(C)C2 (stereo not given),19.6% (inactive)
24,CCOc1ccc(C2CC(c3ccc(F)cc3)=NN2C(=O)CN(C)C2CCCCC2)cc1 (stereo not given),-49.7% (inactive)
25,O=C(Nc1cccc(-c2ccc(F)cc2)c1)C1CCCN(C2CCSCC2)C1 (stereo not given),86.7% (active)
